According to PubChem BioAssay AID623901 (Broad Institute, 2012):
Screen size: about 340,000 compounds; about 470 (0.14%) were called active. Only a selection was taken, and actives are over-represented in it overall. Values without a mark were called inactive.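 How the source made its calls: active means mean activation of 30% or more, with every replicate also reaching 30%; inconclusive means mean activation of 30% or more but some replicate falls short; inactive means the rest.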

Assay: miR-122 suppressors via Renilla sensor increase, primary screen, cell-based, Huh7 psiCHECK-miR122, Renilla luciferase, single point (AID 623901);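 further: 0% = median of neutral control wells and 100% = median of positive control wells; higher luciferase signal means stronger suppression of miR-122 activity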
Conditions: 48 h, at 12.5 µM, stronger effect = higher value

SMILES | activation
C[C@H]1CN([C@@H](C)CO)S(=O)(=O)c2ccc(-c3ccccc3)cc2O[C@H]1CN(C)C(=O)CC1CC1 | 4.7%
COCC#Cc1cnc2c(c1)C(=O)N([C@@H](C)CO)C[C@H](C)[C@@H](CN(C)Cc1ccccc1)O2 | -2.07%
C/C=C/c1ccc2c(c1)O[C@H](CN(C)C(=O)c1ccc3c(c1)OCO3)[C@@H](C)CN([C@H](C)CO)S2(=O)=O | -10.3%
C[C@H]1CN([C@@H](C)CO)S(=O)(=O)c2ccc(-c3cccc(C#N)c3)cc2O[C@H]1CN(C)C(=O)c1ccccc1 | 4.92%
C[C@@H]1CN([C@@H](C)CO)C(=O)c2cc(/C=C/c3ccccc3)cnc2O[C@H]1CN(C)C(=O)C1CCC1 | 2.31%
COCC(=O)N(C)C[C@H]1Oc2cc(C#CC(C)C)ccc2S(=O)(=O)N([C@H](C)CO)C[C@@H]1C | -9.28%
C[C@H](CO)N1C[C@H](C)[C@H](CN(C)C(=O)Nc2ccc3c(c2)OCO3)Oc2ncc(C#Cc3cccc(F)c3)cc2C1=O | 5.6%
COc1ccc(OCCCC(=O)NCCc2ccccc2)cc1 | -223%
CCCN1C[C@@H](C)[C@@H](OC)CN(C)C(=O)c2ccc(NS(C)(=O)=O)cc2OC[C@@H]1C | -0.143%
O=C(CC(O)(C(F)(F)F)C(F)(F)F)Nc1ccc(Cl)c(Cl)c1 | 63% (active)
C[C@H](CO)N1C[C@H](C)[C@@H](CN(C)Cc2ccncc2)Oc2ncc(C#CC3CC3)cc2C1=O | -22.7%
CCCNC(=O)N(C)C[C@H]1Oc2ncc(C#C[C@@H](C)O)cc2C(=O)N([C@@H](C)CO)C[C@@H]1C | 7.15%
C[C@@H]1CN([C@H](C)CO)S(=O)(=O)c2ccc(-c3cncnc3)cc2O[C@@H]1CN(C)Cc1ccccn1 | 5.28%
C[C@H](CO)N1C[C@H](C)[C@@H](CN(C)Cc2ccc3c(c2)OCO3)Oc2c(NC(=O)C3CCOCC3)cccc2C1=O | -319%
COCC#Cc1cnc2c(c1)C(=O)N([C@@H](C)CO)C[C@@H](C)[C@@H](CN(C)C(=O)Nc1ccccc1OC)O2 | 1.08%
COc1ccc(NS(=O)(=O)c2ccc(NC(=O)C(C)(C(F)(F)F)C(F)(F)F)cc2)nn1 | 35.7% (active)
CCC(=O)N1C[C@@H](C)[C@@H](OC)CN(C)C(=O)c2ccc(NC(=O)C3CCCCC3)cc2OC[C@H]1C | -2.5%
CSc1nc(-c2ccccc2)nc(C(Cl)Cl)n1 | 42% (active)
Cc1ccc(S(=O)(=O)Nc2ccc3ncccc3c2)cc1 | -146%
C[C@@H]1CN([C@H](C)CO)C(=O)c2cc(-c3cccc(C(=O)N(C)C)c3)cnc2O[C@H]1CN(C)S(=O)(=O)c1ccc(F)cc1 | -4.18%
CCCOC(=O)c1[nH]c2c(c1C)C(=O)CC(c1cccs1)C2 (configuration not stated) | -94%
C[C@H](CO)N1C[C@H](C)[C@@H](CN(C)C(=O)Cc2cccnc2)Oc2ncc(-c3ccncc3)cc2C1=O | -1.97%
C[C@@H]1CN([C@H](C)CO)S(=O)(=O)c2ccc(-c3ccccc3)cc2O[C@@H]1CN(C)C(=O)CC1CC1 | -0.601%

SMILES | activation
COc1cccc2sc(N(CCCN(C)C)C(=O)C(c3ccccc3)c3ccccc3)nc12 | 74.2% (active)
CCC(=O)N(C)C[C@H]1Oc2ncc(C#C[C@@H](C)O)cc2C(=O)N([C@@H](C)CO)C[C@H]1C | 2.8%
C[C@H](CO)N1C[C@H](C)[C@H](CN(C)S(=O)(=O)c2ccccc2)Oc2ncc(-c3cccc(C(F)(F)F)c3)cc2C1=O | 11.3%
CC(C)CC#Cc1cnc2c(c1)C(=O)N([C@H](C)CO)C[C@H](C)[C@H](CN(C)C(=O)Nc1ccccc1F)O2 | 4.61%
O=C(NCCCn1ccnc1)c1cc(-c2ccccc2)on1 | -98.4%
Cc1c(C)c(C)c(S(=O)(=O)NCCc2ccccn2)c(C)c1C | -107%
CNC(=O)C[C@@H]1CC[C@H]2[C@H](COc3ccc(NC(=O)c4cccc(OC)c4)cc3C(=O)N2C)O1 | 50% (active)
COCC(=O)N(C)C[C@@H]1Oc2cc(C#CC3CC3)ccc2S(=O)(=O)N([C@H](C)CO)C[C@H]1C | 3.88%
C[C@@H]1CN([C@@H](C)CO)S(=O)(=O)c2ccc(-c3cccc(C(=O)N(C)C)c3)cc2O[C@@H]1CN(C)C(=O)Nc1ccccc1 | -16.6%
C/C=C/c1cnc2c(c1)C(=O)N([C@H](C)CO)C[C@H](C)[C@@H](CN(C)CC1CCOCC1)O2 | 2.95%
CCCN(C)C[C@H]1Oc2ncc(-c3ccccc3OC)cc2C(=O)N([C@H](C)CO)C[C@H]1C | -2.24%
CCc1ccc(-c2cc(C)no2)cc1S(=O)(=O)NCCc1ccc(S(N)(=O)=O)cc1 | -124%
COc1ccc(CN2CCOC2=O)cc1OC | 44.5% (active)
C[C@@H]1CN([C@@H](C)CO)S(=O)(=O)c2ccc(C#C[C@@H](C)O)cc2O[C@@H]1CN(C)C(=O)Cc1ccccn1 | 2.54%
COc1ccc(S(=O)(=O)Nc2ccc(F)cc2)c(C)c1C | -231%
C/C=C/c1ccc2c(c1)O[C@H](CN(C)C(=O)Cc1ccccn1)[C@H](C)CN([C@H](C)CO)S2(=O)=O | -4.41%
C[C@H](O)C#Cc1ccc2c(c1)O[C@H](CN(C)C)[C@@H](C)CN([C@H](C)CO)S2(=O)=O | 4.16%
COCC(=O)Nc1ccc2c(c1)OC[C@H](C)NC[C@@H](C)[C@H](OC)CN(C)C2=O | -4.6%
CC(C)C(=O)Nc1ccc2c(c1)C(=O)N(C)[C@@H]1CC[C@@H](CC(=O)NCCc3ccccc3)O[C@H]1CO2 | 56.7% (active)
CC1=C(C)CC(C(=O)NNC(=O)c2ccccc2O)C(C(=O)O)C1 (configuration not stated) | -151%
CCC(=O)N1C[C@H](C)[C@H](OC)CN(C)C(=O)c2ccc(NS(C)(=O)=O)cc2OC[C@H]1C | 0.433%
CCCNC(=O)N(C)C[C@@H]1Oc2ncc(C#CC(C)C)cc2C(=O)N([C@H](C)CO)C[C@H]1C | 10.4%
COCC#Cc1cnc2c(c1)C(=O)N([C@@H](C)CO)C[C@@H](C)[C@H](CN(C)C(=O)Nc1ccccc1OC)O2 | -17.8%

SMILES | activation
C[C@@H]1CN([C@@H](C)CO)C(=O)c2cc(C3=CCCCC3)cnc2O[C@H]1CN(C)CC1CCOCC1 | -37.5%
CCCC#Cc1ccc2c(c1)O[C@@H](CN(C)C(=O)CC)[C@H](C)CN([C@H](C)CO)S2(=O)=O | -21.9%
O=C(Nc1cc(F)ccc1F)N1C[C@H]2[C@@H](c3ccccc31)[C@@H](CO)N2C(=O)c1ccccc1 | -133%
O=C1c2ccccc2C2=Nc3ccccc3SC(c3ccccc3F)C12 (configuration not stated) | -162%
CC(C)C#Cc1ccc2c(c1)O[C@@H](CN(C)C(=O)NC(C)C)[C@H](C)CN([C@H](C)CO)S2(=O)=O | -66.1%
CO[C@H]1CN(C)C(=O)c2cc(NC(C)=O)ccc2OC[C@H](C)N(C(=O)CN(C)C)C[C@@H]1C | -4.03%
COc1ccc(OC)c(-n2cc3c(=O)n(C)c(=O)n(C)c3c2)c1 | -102%
Cc1ccc(NS(=O)(=O)c2cc3c(cc2C)NC(=O)CO3)cc1 | -92.7%
C[C@H](CO)N1C[C@H](C)[C@@H](CN(C)C(=O)C2CC2)Oc2cc(C#CC3CC3)ccc2S1(=O)=O | -21%
C[C@H](CO)N1C[C@H](C)[C@H](CN(C)S(=O)(=O)c2cccc(F)c2)Oc2ncc(/C=C/c3ccccc3)cc2C1=O | -2.26%
C=CCNC(=O)c1ccccc1NC(=O)c1ccc(Cl)c(S(=O)(=O)Nc2cccc(C)c2C)c1 | -155%
CCC(=O)Nc1ccc2c(c1)C(=O)N(C)C[C@@H](OC)[C@@H](C)CN(Cc1ccccc1OC)[C@H](C)CO2 | -2.97%
CCCNc1ncnc2sc(C)c(C)c12 | -122%
Cc1ccc(S(=O)(=O)N(C)C[C@H]2Oc3ccc(NC(=O)CCC(F)(F)F)cc3C(=O)N([C@@H](C)CO)C[C@H]2C)cc1 | -99.9%
Cc1cccc(-n2ncc(Cl)c(Cl)c2=O)c1 | 69.6% (active)
C[C@@H]1CN([C@@H](C)CO)S(=O)(=O)c2ccc(C#CCC3CCCC3)cc2O[C@H]1CN(C)C(=O)CC1CC1 | -4.63%
COc1ccc(C(CCN(Cc2ccc(OC)c(OC)c2)C(=O)CCl)c2ccccc2)cc1 (configuration not stated) | 34.7% (active)
COc1ccc(C(C#N)Nc2ccc(C)cc2)cc1 (configuration not stated) | 49.7% (active)
C[C@@H]1CN([C@@H](C)CO)C(=O)c2cc(-c3cncnc3)cnc2O[C@H]1CN(C)Cc1cncnc1 | 9.2%
O=C(CCc1ccc(S(=O)(=O)NC2CCCCC2)cc1)NCc1ccccc1 | -101%
COc1ccc(OC)c(S(=O)(=O)Nc2cccc(-c3ccc4nncn4n3)c2)c1 | -333%
